The target of test [1] is ATP-dependent 6-phosphofructokinase (Trypanosoma brucei brucei) (UniProt O15648). The experiment in a line: qHTS Assay to Find Inhibitors of T. brucei phosphofructokinase: hit validation (AID 492961).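 Also: luminescence reports ADP formed as PFK phosphorylates fructose-6-phosphate with ATP; series mostly up to about 51 µM.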 The method, boiled down: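 Reaction: 0.1 M triethanolamine pH 8.0, 5 mM MgCl2, F6P 0.5 mM, ATP 0.1 mM, PFK 1.25 nM, 45 min RT. Read-out: ADP-Glo luminescence. Analysis: concentration-response fits, classed by r2 and efficacy.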
(Quantitative high-throughput screening tests each substance at several concentrations.)

Test [2] concerns the target Ubiquitin carboxyl-terminal hydrolase 1 (Homo sapiens) (UniProt O94782). The experiment in a line: Inhibitors of USP1/UAF1: Pilot qHTS (AID 504865). Also: nearly all actives have a fitted effect of over 35% in size. Also: potency is read from the fitted curve at half-maximal effect. The method, boiled down:
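USP1/UAF1 complex at 1 nM preincubated 15 min at room temperature with compound, then Ub-Rho substrate added at 150 nM final. Fluorescence (480/540 nm) read kinetically in 50 mM HEPES pH 7.8, 0.5 mM EDTA, 1 mM TCEP, 0.1 mg/ml BSA, 0.01% Tween-20.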

Test [3] deals with Tyrosyl-DNA phosphodiesterase 1 (Homo sapiens) (UniProt Q9NUW8). Briefly: Confirmation Assay for Inhibitors of Tyrosyl-DNA Phosphodiesterase (TDP1) (AID 489007). Also: potency is read from the fitted curve at half-maximal effect; nearly all actives have a fitted effect of over 40% in size. The settings on record: recombinant human TDP1 enzymatic activity, dose-response. The method, boiled down:
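Compounds are preincubated 15 min at room temperature with 1 nM recombinant human Tdp1. The reaction starts on adding 15 nM FITC-phosphotyrosine DNA substrate, runs 5 min, and is detected by AlphaScreen beads after 10 min.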

Test [4] deals with DNA dC->dU-editing enzyme APOBEC-3G (Homo sapiens) (UniProt Q9HC16). Briefly: qHTS for inhibitors of Vif-A3G interactions: Validation (AID 588379). In outline:
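Yellow fluorescence (Ex 488, Em 500-530) of Vif-coexpressing HeLa A3G-eYFP cells, scanned by Acumen cytometer, reports blocked A3G degradation. Cells plated at 700/well overnight at 37 deg C before compound addition, then a further overnight compound incubation at 37 deg C.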

Structures are written as SMILES. Inconclusive results are not listed. Where a call stands in place of a potency, no number is given. Activity calls are given as the source filed them. Calls follow the shape of the dose curve; as a rule, active = well fitted curve in the direction sought with a large enough effect; inconclusive = small, poorly fitted or top-dose-only effect, or another doubt; inactive = no such curve, though single readings can be large; an effect the other way counts as inactive or inconclusive. Peptide text beside a SMILES is read from it.

ATP-dependent 6-phosphofructokinase (Trypanosoma brucei brucei), sequence (O15648 whole entry, looked up): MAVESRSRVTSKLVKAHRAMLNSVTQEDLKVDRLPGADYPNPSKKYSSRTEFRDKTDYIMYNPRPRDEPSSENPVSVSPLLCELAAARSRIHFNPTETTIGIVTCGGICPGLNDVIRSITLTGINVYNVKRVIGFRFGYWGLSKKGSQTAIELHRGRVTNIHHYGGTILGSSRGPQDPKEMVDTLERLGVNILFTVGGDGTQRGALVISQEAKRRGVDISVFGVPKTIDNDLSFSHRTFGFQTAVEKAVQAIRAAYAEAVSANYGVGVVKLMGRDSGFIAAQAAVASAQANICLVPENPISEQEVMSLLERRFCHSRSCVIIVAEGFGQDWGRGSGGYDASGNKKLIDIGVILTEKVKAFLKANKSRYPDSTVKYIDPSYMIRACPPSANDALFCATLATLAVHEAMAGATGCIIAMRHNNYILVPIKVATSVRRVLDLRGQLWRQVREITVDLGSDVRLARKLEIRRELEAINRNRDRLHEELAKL
Ubiquitin carboxyl-terminal hydrolase 1 (Homo sapiens), sequence (O94782 whole entry, looked up): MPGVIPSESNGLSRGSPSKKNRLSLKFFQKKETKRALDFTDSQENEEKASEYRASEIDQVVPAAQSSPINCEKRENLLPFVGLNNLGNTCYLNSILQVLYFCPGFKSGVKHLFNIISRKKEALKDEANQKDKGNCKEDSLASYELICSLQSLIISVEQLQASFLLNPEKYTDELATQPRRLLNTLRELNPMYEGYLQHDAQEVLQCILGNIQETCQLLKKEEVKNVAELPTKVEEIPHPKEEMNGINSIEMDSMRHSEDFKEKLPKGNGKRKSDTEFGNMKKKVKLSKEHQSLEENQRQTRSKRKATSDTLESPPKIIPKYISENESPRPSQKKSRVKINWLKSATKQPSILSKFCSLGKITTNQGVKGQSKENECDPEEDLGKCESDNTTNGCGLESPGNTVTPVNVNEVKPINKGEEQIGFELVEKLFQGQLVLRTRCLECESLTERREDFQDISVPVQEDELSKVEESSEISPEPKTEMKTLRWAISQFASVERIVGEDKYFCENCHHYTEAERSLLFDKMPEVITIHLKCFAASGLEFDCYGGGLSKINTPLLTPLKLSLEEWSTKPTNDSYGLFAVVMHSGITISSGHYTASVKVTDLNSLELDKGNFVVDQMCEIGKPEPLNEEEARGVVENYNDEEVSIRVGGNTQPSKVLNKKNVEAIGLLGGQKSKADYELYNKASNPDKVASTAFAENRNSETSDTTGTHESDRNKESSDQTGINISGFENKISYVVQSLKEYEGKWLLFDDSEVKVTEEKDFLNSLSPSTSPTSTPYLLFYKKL
Tyrosyl-DNA phosphodiesterase 1 (Homo sapiens), sequence (Q9NUW8 whole entry, looked up): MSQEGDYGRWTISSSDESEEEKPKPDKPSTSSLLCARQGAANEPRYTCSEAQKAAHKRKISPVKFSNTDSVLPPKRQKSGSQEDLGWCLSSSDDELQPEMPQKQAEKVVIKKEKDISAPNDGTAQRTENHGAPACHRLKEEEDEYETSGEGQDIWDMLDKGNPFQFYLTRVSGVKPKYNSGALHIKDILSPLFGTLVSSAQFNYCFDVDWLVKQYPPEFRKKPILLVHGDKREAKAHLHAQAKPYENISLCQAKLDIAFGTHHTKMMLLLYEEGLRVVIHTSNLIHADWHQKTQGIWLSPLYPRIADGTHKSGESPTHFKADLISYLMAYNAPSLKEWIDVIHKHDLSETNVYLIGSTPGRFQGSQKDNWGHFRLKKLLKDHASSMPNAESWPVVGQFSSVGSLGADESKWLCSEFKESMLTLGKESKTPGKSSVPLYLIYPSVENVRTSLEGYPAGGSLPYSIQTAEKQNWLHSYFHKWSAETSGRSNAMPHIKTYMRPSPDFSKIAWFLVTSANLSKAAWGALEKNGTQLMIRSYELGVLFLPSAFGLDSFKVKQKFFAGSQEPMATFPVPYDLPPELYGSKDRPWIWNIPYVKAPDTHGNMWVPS
DNA dC->dU-editing enzyme APOBEC-3G (Homo sapiens), sequence (Q9HC16 whole entry, looked up): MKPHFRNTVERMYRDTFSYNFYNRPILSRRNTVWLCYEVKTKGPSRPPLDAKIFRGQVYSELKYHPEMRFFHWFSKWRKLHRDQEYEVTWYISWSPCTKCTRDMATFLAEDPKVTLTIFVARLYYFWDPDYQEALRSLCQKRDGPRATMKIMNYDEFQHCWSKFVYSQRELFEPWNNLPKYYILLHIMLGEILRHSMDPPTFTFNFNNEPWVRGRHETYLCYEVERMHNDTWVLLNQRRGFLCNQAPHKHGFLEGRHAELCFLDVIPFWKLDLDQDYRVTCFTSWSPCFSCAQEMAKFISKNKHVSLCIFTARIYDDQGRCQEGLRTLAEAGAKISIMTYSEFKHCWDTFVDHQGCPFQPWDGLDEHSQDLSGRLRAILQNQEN

Regarding `O=C(Nc1cccc(C(F)(F)F)c1)c1cc(Br)cc(Br)c1O`, the Potency result in test [1] is “inactive”.

As to `CC(C)(C)NC(=O)[C@@H]1C[C@@H]2CCCC[C@@H]2CN1C[C@@H](O)[C@H](Cc1ccccc1)NC(=O)[C@H](CC(N)=O)NC(=O)c1ccc2ccccc2n1`, the Potency result in test [1] is “inactive”.

As to `CN1C(=O)CN2CCc3ccccc3C2c2cc(Cl)ccc21` (stereo unspecified), the Potency result in test [1] was “inactive”.

For the compound `O=S(=O)(O)c1cc(O)c2c(N=Nc3ccc(Nc4ccccc4)c4c(S(=O)(=O)O)cccc34)cc(S(=O)(=O)O)cc2c1`, the Potency result in test [1] is “inactive”. The Potency in test [2] was 11.2 µM (active).

Turning to `CC(=O)N[C@@H](CC(=O)O)C(=O)N[C@@H](CCC(=O)O)C(=O)O` (Ac-Asp-Glu-OH), in test [3], the Potency was 25.1 µM (active). In test [2], the Potency entry was “inactive”. In addition, the compound was classed as inactive in test [4].

As for `C[C@H]1C[C@H]2[C@@H]3CCC4=CC(=O)C=C[C@]4(C)[C@@]3(F)[C@@H](O)C[C@]2(C)[C@@]1(O)C(=O)CO`, the Potency result in test [1] and in test [2] was “inactive” in each case.

On to `Cc1cc(C(=O)NNCc2ccccc2)no1`, for which, in test [1], the Potency entry was “inactive”.

Take `COC(=O)[C@H]1[C@H]2C[C@@H]3c4[nH]c5ccccc5c4CCN3C[C@H]2C[C@@H](OC(=O)c2cc(OC)c(OC)c(OC)c2)[C@@H]1OC`: the Potency entry in test [1] is “inactive”.

As to `C#CCOc1ccc2c(C)cc(=O)oc2c1`, the Potency entry in test [1] and in test [2] was “inactive” in each case.

In the case of `CC[C@@]1(O)C(=O)OCc2c1cc1n(c2=O)Cc2cc3c([N+](=O)[O-])cccc3nc2-1`, in test [1], the Potency entry is “inactive”.

Take `CO[C@H]1C[C@@H]2CC[C@@H](C)[C@@](O)(O2)C(=O)C(=O)N2CCCC[C@H]2C(=O)O[C@H]([C@H](C)C[C@@H]2CC[C@@H](OCCO)[C@H](OC)C2)CC(=O)[C@H](C)/C=C(\C)[C@@H](O)[C@@H](OC)C(=O)[C@H](C)C[C@H](C)/C=C/C=C/C=C/1C`: the Potency result in test [1] is “inactive”.

The values above are taken from PubChem BioAssay (NCATS).
